Data on eleven molecules can be found in PubChem BioAssay (NCI).

SMILES strings stand for the structures. Compounds without any hit were thinned out: in the full panel of roughly 83,000, 20% have a hit.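 Each cell line was grown in a 96-well plate and treated with one concentration of compound for 48 hours. Values below 10 were considered active.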 Values without a mark were called inactive. Active and inactive are the calls of the source.

Common to all, as to experiment: NCI-60 one-dose screen, 48 h (100 = growth as untreated, 0 = no growth, -100 = all killed)
Holding throughout (conditions): 10 µM unless noted

For test [1], the system named is NCI-H23 lung.
For test [2], the system named is NCI-H226 lung.
Test [3] concerns NCI-H322M lung.
Test [4] has as its system HOP-62 NSCLC.
Test [5] relates to NCI-H460 lung.
Test [6] relates to HOP-92 NSCLC.
Test [7] concerns NCI-H522 lung.
For test [8], the system named is A549/ATCC NSCLC.
In test [9] the test system is 786-0 renal.
The subject of test [10] is COLO 205 colon.

Take `CC1=CC(=O)C(C(C)C)=CC1=Nc1cc(Br)c(O)c(Br)c1`: the growth was 25.7% in test [1]; 84.1% in [2]; 53.6% in test [3]; 12.7% in test [4]; 5.15% (active) in test [5]; 35.5% in [6]. Besides, the growth in test [7] was 55%; in test [8] it was 28.2%; in test [9], 9.71% (active); in test [10] it was 144%.
Regarding `CO[C@H]1/C=C/O[C@@]2(C)Oc3c(C)c(O)c4c(c3C2=O)C(=O)C(/C=N/N(c2ccccc2)c2ccccc2)=C(NC(=O)/C(C)=C\C=C\[C@H](C)[C@H](O)[C@@H](C)[C@@H](O)[C@@H](C)[C@H](OC(C)=O)[C@@H]1C)C4=O`, the growth in [1] was 5.83% (active); in [2] it was 18.4%; in [3], 22.2%; in [4] it was -76.7% (active); in test [5] it was -50.7% (active); in test [6], -48.6% (active). Moreover, the growth in [7] is -24% (active); in [8] it was 3.7% (active); in test [9], 3.91% (active); in test [10] it was -60.3% (active).
On to `COc1ccc(OC)c(/C=C2\COc3ccc(O)cc3C2=O)c1`, for which the growth in test [1] was 104%; in test [2], 98.5%; in test [3], 92.3%; in test [4], 108%; in test [5], 101%; in test [6], 93.7%. Also, the growth in test [7] was 38%; in test [8], 101%; in test [9] it was 96.4%; in test [10] it was 109%.
With `Cn1ncc2c(Nc3ccc(Br)cc3)nc(Nc3ccc(Br)cc3)nc21`, the growth was 27.5% in test [1]; 62.1% in test [2]; 73% in test [3]; 23.8% in [4]; 8.2% (active) in test [5]; 7.66% (active) in test [6]. Further, the growth in test [7] was 44.8%; in test [8], 48.1%; in test [9], -38.9% (active); in test [10], 64%.
For `O=C(O)c1ccc(CO)o1`, the growth in test [1] is 110%; in [2] it was 106%; in test [3], 105%; in [4] it was 113%; in test [5], 101%; in test [6], 91.5%. The growth in test [7] was 86.4%; in [8] it was 93.6%; in test [9], 77.8%; in test [10], 115%.
With `COc1cc(-c2ncn(/C=C\c3nnco3)n2)cc(C(F)(F)F)c1`, the growth in [1] is 26.6%; in test [2], -0.243% (active); in test [3], 8.72% (active); in test [4], 39.8%; in [5], 0.25% (active); in test [6], 61.4%. In addition, the growth in test [7] was -11.4% (active); in test [8] it was 16.7%; in test [9] it was 5.1% (active); in test [10], 0.0945% (active).
Turning to `N#Cc1c(N)nc2c(nnn2-c2cccc(Br)c2)c1N`, the growth in [1] was 89.5%; in test [2] it was 95.7%; in test [3], 97.6%; in test [4], 94.8%; in test [5], 97.1%; in [6], 82.2%. For the same molecule, the growth in test [7] is 86%; in test [8], 92.6%; in test [9] it was 105%; in test [10], 105%.
For `COc1ccc2cc(-c3ccc(C(=O)NN)c(C)n3)ccc2c1`, the growth in test [1] was 95.5%; in test [2], 103%; in [3], 94.6%; in test [4], 101%; in test [5] it was 104%; in test [6], 96.2%. Also, the growth was 69.8% in test [7], 93.1% in test [8], 95.1% in test [9] and 104% in test [10].
Regarding `Cc1nc(-c2ccccc2)cc2c(O)c(C(=O)N/N=C/c3ccc(N(C)C)cc3)[nH]c(=O)c12`, the growth in test [1] is 78.1%; in test [2], 107%; in [3] it was 90.5%; in test [4] it was 77.3%; in test [5], 94.9%; in [6], 32%. Moreover, the growth in test [7] is 72.7%; in test [8] it was 40.5%; in [9], 79.2%; in test [10], 109%.
On to `COc1ccc(OC)c(C(=O)Nc2cccc(-c3cc(=O)c4ccccc4o3)c2)c1`, for which the growth is 92.8% in test [1]; 92.4% in [2]; 86.9% in [3]; 89.1% in [4]; 90% in test [5]; 93.7% in [6]. Moreover, the growth was 68.1% in test [7], 88.8% in [8], 92.6% in [9] and 104% in [10].
For `COc1ccc(/C=C2\COc3ccc(O)c(O)c3C2=O)c(OC)c1`, the growth in test [1] was 78.8%; in [2] it was 92.4%; in [3], 73.7%; in [4] it was 72.9%; in [5], 72.4%; in [6], 91.5%. Further, the growth in test [7] was -17% (active); in test [8], 62.9%; in [9], 61.1%; in [10] it was 107%.
